The nature of assay [1]: Quantitative High-Throughput drug screen in 47 multiple myeloma cell lines against the NCATS MIPE library collection: MMM1_PLB cell viability assay (AID 1918976). Also: nearly all actives have a fitted effect of over 35% in size. As to conditions: MMM1 myeloma cells viability, CellTiter-Glo, 48 h; series mostly up to 45.8 µM. The essentials:
(§1)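 MIPE 4.0 approved/investigational drugs; 500 cells/well; 48 h 37 °C humidified 5% CO2; CTG luminescence readout; DMSO = 100%, media = 0% viability.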
On the technique in general: Cellular ATP, detected with luciferase, serves as a proxy for viable cell number.

Assay [2] in a line: Quantitative High-Throughput drug screen in 47 multiple myeloma cell lines against the NCATS MIPE library collection: MOLP8_DSMZ cell viability assay (AID 1918977). Also: nearly all actives have a fitted effect of over 45% in size. The following applies: MOLP8 myeloma viability, CellTiter-Glo ATP luminescence, 48 h; series mostly up to 45.8 µM. The essentials: as §1
Assay [3] is described as follows: Quantitative High-Throughput drug screen in 47 multiple myeloma cell lines against the NCATS MIPE library collection: MM1S_ATCC cell viability assay (AID 1918980). Also: nearly all actives have a fitted effect of over 45% in size. As to conditions: MM1S myeloma viability, CellTiter-Glo ATP luminescence, 48 h; series mostly up to 45.8 µM. The essentials:
as §1

Assay [4] can be described thus: Quantitative High-Throughput drug screen in 47 multiple myeloma cell lines against the NCATS MIPE library collection: MM1R_ATCC cell viability assay (AID 1918981). Also: nearly all actives have a fitted effect of over 35% in size. As to conditions: MM1R multiple myeloma cells, CellTiter-Glo viability, 48 h; series mostly up to 45.8 µM. The essentials:
as §1

Assay [5] in a line: Quantitative High-Throughput drug screen in 47 multiple myeloma cell lines against the NCATS MIPE library collection: LP1_DSMZ cell viability assay (AID 1918982). Also: nearly all actives have a fitted effect of over 35% in size. The following applies: LP1 myeloma viability, CellTiter-Glo ATP luminescence, 48 h; series mostly up to 45.8 µM. The essentials: as §1
The nature of assay [6]: Quantitative High-Throughput drug screen in 47 multiple myeloma cell lines against the NCATS MIPE library collection: L363_DSMZ cell viability assay (AID 1918984). Also: nearly all actives have a fitted effect of over 40% in size. As to conditions: L363 myeloma viability, CellTiter-Glo ATP luminescence, 48 h; series mostly up to 45.8 µM. The essentials: as §1
The nature of assay [7]: Quantitative High-Throughput drug screen in 47 multiple myeloma cell lines against the NCATS MIPE library collection: KMS34_JCRB cell viability assay (AID 1918985). Also: nearly all actives have a fitted effect of over 40% in size. As to conditions: KMS34 myeloma viability, CellTiter-Glo ATP luminescence, 48 h; series mostly up to 45.8 µM. The essentials:
as §1

Assay [8] can be described thus: Quantitative High-Throughput drug screen in 47 multiple myeloma cell lines against the NCATS MIPE library collection: NCIH929_DSMZ cell viability assay (AID 1918978). Also: nearly all actives have a fitted effect of over 35% in size. The following applies: NCI-H929 myeloma viability, CellTiter-Glo ATP, 48 h; series mostly up to 45.8 µM. The essentials:
as §1

Assay [9] in a line: Quantitative High-Throughput drug screen in 47 multiple myeloma cell lines against the NCATS MIPE library collection: OCIMY1_PLB cell viability assay (AID 1918979). Also: nearly all actives have a fitted effect of over 35% in size. As to conditions: OCI-MY1 myeloma viability, CellTiter-Glo ATP, 48 h; series mostly up to 45.8 µM. The essentials:
as §1

Assay [10] is described as follows: Quantitative High-Throughput drug screen in 47 multiple myeloma cell lines against the NCATS MIPE library collection: KMS28PE_JCRB cell viability assay (AID 1918983). Also: nearly all actives have a fitted effect of over 35% in size. As to conditions: KMS28PE multiple myeloma viability, CellTiter-Glo ATP, 48 h; series mostly up to 45.8 µM. The essentials: as §1

Records with an inconclusive call do not appear. Activity calls are given as the source filed them. Calls follow the shape of the dose curve; as a rule, active = well fitted curve in the direction sought with a large enough effect; inconclusive = small, poorly fitted or top-dose-only effect, or another doubt; inactive = no such curve, though single readings can be large; an effect the other way counts as inactive or inconclusive.
Potency is read from the fitted curve at half-maximal effect.

`O=C(NCc1ccccc1)c1csc(Nc2ccncn2)n1`: the Potency in assay [1] was 14.8 µM (active); in assay [2] it was 18.7 µM (active); in assay [3] it was 16.6 µM (active); in [4], 14.8 µM (active); in [5], 18.7 µM (active); in assay [6], 10.5 µM (active). Also, in assay [7], the Potency is 23.5 µM (active).

`O=C1NC(=O)C(=Cc2ccc(-c3ccc(F)cc3)o2)S1`: the Potency was 11.8 µM (active) in assay [1], 2.09 µM (active) in assay [4] and 3.72 µM (active) in assay [6]. For the same compound, in [2], the Potency result was “inactive”.

`C=C1C(=O)[C@@]23C(CC[C@@H]1[C@H]2O)[C@@]12CO[C@]3(O)[C@@H](O)[C@@H]1C(C)(C)CC[C@@H]2O` (some centres undefined): the Potency is 13.2 µM (active) in assay [1]; 2.35 µM (active) in assay [2]; 1.32 µM (active) in [8]; 7.43 µM (active) in [9]; 1.87 µM (active) in assay [3]; 1.48 µM (active) in assay [4]. For the same compound, the Potency is 4.18 µM (active) in [5], 3.72 µM (active) in assay [10] and 1.05 µM (active) in assay [7].

As for `COc1ccc(Cc2nccc3cc(OC)c(OC)cc23)cc1OC`, the Potency in [1] is 23.5 µM (active); in assay [9], 18.7 µM (active); in [3], 23.5 µM (active); in assay [4] it was 23.5 µM (active); in [10] it was 8.33 µM (active); in [7] it was 3.72 µM (active). In addition, the Potency entry in [8] was “inactive”.

On to `CC(C)(C)C(=O)Oc1ccc2c(c1)nc(NC(=O)c1cccc([N+](=O)[O-])c1)n2CCCO`, for which the Potency in [1] is 13.2 µM (active); in assay [3], 23.5 µM (active). For the same compound, the Potency result in assay [8] is “inactive”.

For `N#CC1(c2ccc(NC(=O)c3cccnc3NCc3ccncc3)cc2)CCCC1`, the Potency in assay [1] is 18.7 µM (active); in [5], 16.6 µM (active). Moreover, the Potency result in assay [8], in [9], in assay [3], in assay [6] and in assay [7] was “inactive” in each case.

With `COc1ccc(-c2cc(=O)c3c(O)cc(O)cc3o2)cc1O`, the Potency in assay [1] was 0.935 µM (active); in assay [8] it was 2.64 µM (active); in [3], 6.62 µM (active); in [4], 16.6 µM (active); in assay [6] it was 5.9 µM (active). Also, the Potency result in [9] and in assay [10] was “inactive” in each case.

For the origin of these results see PubChem BioAssay (NCATS).
